Measurements: PubChem BioAssay (NCATS)
Records with an inconclusive call do not appear. Calls of active or inactive are those of the source. The call rests on the fitted dose curve; in most records, active means well fitted curve in the direction sought with a large enough effect; inconclusive means small, poorly fitted or top-dose-only effect, or another doubt; inactive means no such curve, though single readings can be large; an effect the other way counts as inactive or inconclusive.

Assays:
[1] = S16 Schwann cell viability assay (CellTiter-Glo assay) (AID 624031);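 further: cellular ATP luminescence as a viability measure; nearly all actives have a fitted effect of over 70% in size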
How it was run: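 Luminescent ATP read-out (CellTiter-Glo) after 24 h compound exposure of native S16 rat Schwann cells at 37 °C. Signals were normalized between cell-free wells and DMSO-treated cells, set as 0% activity.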

[2] = test system: ATS189; assay: qHTS profiling for inhibitors of Plasmodium falciparum proliferation (AID 504749); further: nearly all actives have a fitted effect of over 60% in size; conditions: P. falciparum in erythrocytes, SYBR Green DNA, 72 h; series mostly up to 12.8 µM
How it was run: (§1)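 Parasite proliferation within erythrocytes, 72 h exposure. Endpoint: SYBR Green I fluorescence after overnight lysis at room temperature. Controls: 0.29 uM artemisinin, DMSO.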

[3] = test system: CP185; assay: as above; conditions: P. falciparum in erythrocytes, SYBR Green DNA, 72 h; series mostly up to 12.8 µM
How it was run: as §1

[4] = test system: CP191; assay: as above; conditions: P. falciparum in erythrocytes, SYBR Green DNA, 72 h; series mostly up to 12.8 µM
How it was run: as §1

[5] = test system: CP192; assay: as above; conditions: P. falciparum in erythrocytes, SYBR Green DNA, 72 h; series mostly up to 28.7 µM
How it was run: as §1

[6] = test system: CP201; assay: as above; conditions: P. falciparum in erythrocytes, SYBR Green DNA, 72 h; series mostly up to 12.8 µM
How it was run: as §1

[7] = test system: CP247; assay: as above; conditions: P. falciparum in erythrocytes, SYBR Green DNA, 72 h; series mostly up to 12.8 µM
How it was run: as §1

[8] = test system: CP250; assay: as above; conditions: P. falciparum in erythrocytes, SYBR Green DNA, 72 h; series mostly up to 12.8 µM
How it was run: as §1

[9] = test system: CP256; assay: as above; conditions: P. falciparum in erythrocytes, SYBR Green DNA, 72 h; series mostly up to 12.8 µM
How it was run: as §1

[10] = test system: CP262; assay: as above; conditions: P. falciparum in erythrocytes, SYBR Green DNA, 72 h; series mostly up to 12.8 µM
How it was run: as §1

[11] = test system: CP265; assay: as above; conditions: P. falciparum in erythrocytes, SYBR Green DNA, 72 h; series mostly up to 12.8 µM
How it was run: as §1

[12] = test system: CP325; assay: as above; conditions: P. falciparum in erythrocytes, SYBR Green DNA, 72 h; series mostly up to 12.8 µM
How it was run: as §1

[13] = test system: CP329; assay: as above; conditions: P. falciparum in erythrocytes, SYBR Green DNA, 72 h; series mostly up to 12.8 µM
How it was run: as §1

[14] = test system: Dd2; assay: as above; conditions: P. falciparum in erythrocytes, SYBR Green DNA, 72 h; series mostly up to 12.8 µM
How it was run: as §1

[15] = test system: JCK; assay: as above; conditions: P. falciparum in erythrocytes, SYBR Green DNA, 72 h; series mostly up to 12.8 µM
How it was run: as §1

[16] = test system: N140; assay: as above; conditions: P. falciparum in erythrocytes, SYBR Green DNA, 72 h; series mostly up to 12.8 µM
How it was run: as §1

[17] = test system: PC15; assay: as above; conditions: P. falciparum in erythrocytes, SYBR Green DNA, 72 h; series mostly up to 12.8 µM
How it was run: as §1

[18] = test system: PC49; assay: as above; conditions: P. falciparum in erythrocytes, SYBR Green DNA, 72 h; series mostly up to 12.8 µM
How it was run: as §1

[19] = test system: SC27B; assay: as above; conditions: P. falciparum in erythrocytes, SYBR Green DNA, 72 h; series mostly up to 12.8 µM
How it was run: as §1

[20] = test system: TAB113; assay: as above; conditions: P. falciparum in erythrocytes, SYBR Green DNA, 72 h; series mostly up to 12.8 µM
How it was run: as §1

Measured: Potency

CO[C@H]1C[C@@H](O[C@@H]2[C@H](C)[C@H](O[C@@H]3O[C@@H](C)C[C@@H](N(C)C)[C@@H]3O)[C@H](C)C[C@]3(CO3)C(=O)[C@H](C)[C@H](O)[C@H](C)[C@H](C)OC(=O)[C@@H]2C)O[C@@H](C)[C@H]1O
inactive: all assays above

CC[C@H](NC(C)C)[C@H](O)c1ccc(O)c(O)c1
not listed: [7] | [8] | [17]
inactive: all other assays above

CCN[C@@H]1C[C@H](C)S(=O)(=O)c2sc(S(N)(=O)=O)cc21
not listed: [1]
inactive: all other assays above

CN(N=O)C(=O)N[C@H]1[C@@H](O)[C@H](O)[C@H](CO)O[C@@H]1O
inactive: all assays above

C[C@H](NCCc1ccc(O)cc1)[C@@H](O)c1ccc(O)cc1
inactive: all assays above

CC(=O)N(CC(O)CN(C(C)=O)c1c(I)c(C(=O)NC[C@@H](O)CO)c(I)c(C(=O)NC[C@@H](O)CO)c1I)c1c(I)c(C(=O)NC[C@@H](O)CO)c(I)c(C(=O)NC[C@@H](O)CO)c1I
inactive: all assays above

CC(C)(O/N=C(\C(=O)N[C@@H]1C(=O)N2C(C(=O)[O-])=C(C[n+]3ccccc3)CS[C@@H]12)c1csc(N)n1)C(=O)O
inactive: all assays above

C[N+]1(C)CCC[C@@H](OC(=O)C(O)(c2ccccc2)c2ccccc2)C1
not listed: [5]
inactive: all other assays above

O=c1[nH]c(=O)n([C@@H]2C[C@H](O)[C@H](CO)O2)cc1I
inactive: all assays above

CC1(C)Oc2ccc(C#N)cc2[C@H](N2CCCC2=O)[C@H]1O
inactive: all assays above
